Several values for one entry are separate records, joined by “and”; a condition that tells them apart may be missing. Equal entries are not always repeated. About 480 (0.16%) of roughly 300,000 compounds were called active.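 The calls were made as follows: active = inhibition over 29.93%, a cutoff 3 SD above the screen mean, later confirmed by dose response; inconclusive = inhibition over 29.93% but no dose response follow-up; inactive = inhibition at most 29.93% or unconfirmed.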 Not all results are given here. Entries with a potency or affinity are not part of this list.
Experiment: inhibitors of PhoP regulon expression, primary screen, Salmonella Typhimurium, GFP reporter (AID 1863);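 also: 0% = low Mg2+ inducing control and 100% = high Mg2+ repressing control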
Settings: S. Typhimurium PhoP-regulated promoter GFP reporter, 4 h; at 50 µM; active compounds read high

inhibition, inactive:
COC(=O)c1ccc(NC(=O)C(OC)c2ccccc2)cc1 (stereo not given) 5.34%
O=C(NNC(=O)c1ccccc1OCc1ccc(F)cc1)c1ccccc1O 1.71%
COc1cccc(Oc2ccc(S(=O)(=O)N3CCCC3)cc2[N+](=O)[O-])c1 -0.65%
COc1ccc([C@@H]2[C@@H]3C(=O)N(C(C)(C)C)C(=O)[C@@H]3[C@]3(Cc4ccccc4)C(=O)N(c4ccccc4)C(=O)N23)cc1 6.74%
O=C(COc1ccccc1F)NNC(=O)c1ccc2c(=O)n3c(nc2c1)CCC3 -5.21%
CC(CN1CCCCC1)OC(=O)C(C)(c1ccccc1)c1ccccc1 (stereo not given) -9.7%
O=S(=O)(NCC1CCCO1)c1ccc(S(=O)(=O)N(Cc2ccc(F)cc2)Cc2ccco2)cc1 (stereo not given) 2.4%
CCCC(=O)Nc1c2c(nc3ccccc13)N(c1ccccc1)CC2 -4.18%
CCN(CCCCN1C(=O)c2ccccc2C1=O)c1ccc2c(c1)C(=O)N(C)C2=O -8.03%
COc1ccc(-c2cc3ccccc3n2CC(O)Cn2nc(C)cc2C)cc1 (stereo not given) 1.53%
O=C(O)c1cn(-c2ccc(N3CCCC3)c(F)c2)c2c(F)c(F)c(F)cc2c1=O -6.63%
O=C(O)c1cn(-c2ccc(F)cc2)c2cc(Cl)c(F)cc2c1=O 5.58%
O=C(/C=C/c1ccc([N+](=O)[O-])cc1)NCCc1ccccc1 6.48%
O=c1cc(N2CCN(c3ccccc3F)CC2)[nH]c(=O)n1-c1ccc(Br)cc1 -3.95%
Cc1sc2ncnc(N/N=C/c3cccc(O)c3)c2c1C -0.11%
C/C(=N\Nc1ncc(Cl)cc1Cl)c1ccccn1 9.66%
Cc1sc2ncnc(N/N=C/c3ccc(O)cc3)c2c1C 11.1%
Cc1sc2ncnc(Nc3ccccc3)c2c1C 8.39%
C=CCN(c1ccc(C(=O)NCCCn2ccnc2)cc1)S(C)(=O)=O 0.81%
Cc1ccc2c(=O)c(C(=O)c3ccc(F)cc3)cn(CC(=O)NCc3ccco3)c2n1 -4.56%
CCOC(=O)c1c(NC(=O)COC(=O)c2ccccn2)sc(C(=O)N(C)C)c1C 2.57%
C/C(=N\NC(=O)c1ccccc1Cl)c1ccccn1 5.97%
C/C(=N\NC(=O)c1cc(Br)ccc1O)c1ccccn1 3.69%
COc1ccc(CC(=S)NCCc2ccccc2)cc1 -4.36%
O=C(NC1CCCC1)C(c1ccccn1)N(Cc1ccc(F)cc1)C(=O)c1csnn1 (stereo not given) 0.43%
CCCCCCSc1cc(-c2nc3ccc(Cl)cn3c2NCCCC)ccc1OC -3.84%
CC(=O)Oc1ccc(OC(C)=O)c(SCCCCCCl)c1 -1.06%
COc1cc2ccc3c(CCN(C)C)cc(OC)c(OC)c3c2cc1OC -2.35%
CCCCn1nnnc1NCc1cc(OC)c(OC)cc1OC 35.9%
O=C(Nc1ccc(S(=O)(=O)N2CCc3ccccc3C2)cc1)C1CCCO1 (stereo not given) 13.2%
CCCCCn1c(CCNC(=O)c2cccs2)nc2ccccc21 11.2%
COc1ccccc1C(=O)OCc1ccc2sc(C)nc2c1 5.75%
C=CCNc1nc(Cl)nc(Nc2ccc([N+](=O)[O-])cc2)n1 13.8%
CC(C)c1cc(=O)n2[nH]c(SCc3ccccc3Cl)nc2n1 -7.54%
CCCOc1ccc(C(=O)NCCC(=O)NCCCC(=O)O)cc1 8.01%
CN(C)C/C(Cl)=C(\Cl)c1ccccc1 4.69%
COC(=O)c1c(NC(=O)c2ccco2)sc2c1CCN(C(C)C)C2 3.8%
CC(C)N1CCc2c(sc(NC(=O)c3ccc([N+](=O)[O-])o3)c2C(N)=O)C1 18%
NC(=O)c1c(NC(=O)c2ccc([N+](=O)[O-])o2)sc2c1CCCC2 -3.86%
CN1CCc2c(sc(NC(=O)c3ccco3)c2C(N)=O)C1 -4.37%
CC(C)(C)c1ccc(C(=O)N2CCN(C(=O)c3ccco3)CC2)cc1 1.4%
Cc1nn(-c2ccccc2)c(N2CCCC2)c1C=O -1.38%
O=S(=O)(c1ccccc1)c1nc(-c2ccco2)oc1NCCCn1ccnc1 5.16%
CC(C)N(C(=O)COC(=O)[C@@H]1CC(O)CN1S(=O)(=O)c1ccc(C(C)(C)C)cc1)C(C)C (stereo not given in full) 0.76%
CC(=O)C[C@H]1c2cc(C(F)(F)F)ccc2S(=O)(=O)N1c1ccc(N(C)C)cc1 -9.83%
Cc1c(N2C(=O)c3ccc(Br)cc3C2=O)c(=O)n(-c2ccccc2)n1C 2.78%
CCCCCCn1cc(C(=O)O)c(=O)c2cc(F)c(N3CCN(C(=O)OCC)CC3)cc21 5.63%
C=CCNC(=S)N1CCN(c2ncc3c(=O)c(C(=O)O)cn(CC)c3n2)CC1 14%
CCCCCCCC(=O)N1CCN(c2cc3c(cc2F)c(=O)c(C(=O)O)cn3CC)CC1 9.66%
CCCCCCCCC(=O)N1CCN(c2cc3c(cc2F)c(=O)c(C(=O)O)cn3CC)CC1 1.94%
CCOC(=O)c1cn(CC)c2cc(N3CCN(C)CC3)c(F)cc2c1=O 0.76%
CCn1cc(C(=O)O)c(=O)c2cnc(N3CCN(C(=S)Nc4ccccc4)CC3)nc21 5.11%
O=C(N/N=C1\CC2CC=CC12)c1ccccc1Cl (stereo not given) -4.57%
CC1(C)C(=O)Nc2ccccc2N1C(=O)c1ccc([N+](=O)[O-])cc1 7.48%
CCS(=O)(=O)N1CCCC(C(=O)NCC2CCCO2)C1 (stereo not given) 9.13%
COCCn1c(SCc2nnc(-c3ccccc3)o2)nc2sc3c(c2c1=O)CCC3 1.92%
O=C(NCc1cccnc1)/C(=C/c1ccco1)NC(=O)c1ccccc1 -2.07%
CCOc1ccc(C(=O)OCC(=O)NCCCc2ccccc2)cc1 -6.34%
COCCN1C=C2C(=O)C(C)(OC(=O)C3CCCC3)C(=O)C(c3ccccc3)=C2C=C1CCCC(=O)OC (stereo not given) 0.275%
O=C(c1ccc(NS(=O)(=O)c2ccc3c(c2)OCCO3)cc1)N1CCCCC1 -6.01%
Cn1cc(S(=O)(=O)NC2CCCCC2)c(=O)n(C)c1=O -6.38%
Cc1cc(C)nc(/N=C(\N)N(Cc2ccccc2)Cc2ccccc2)n1 -3.9%
COc1ccc(/C=N/NS(=O)(=O)c2ccc(C)cc2)cc1OC(=O)c1ccccc1 -3.56%
CCCCCCn1cc(C(=O)O)c(=O)c2cc(F)c(N3CCN(C)CC3)cc21 -2.32%
O=C(O)c1cn(C2CC2)c2cc(N3CCN(S(=O)(=O)c4ccc5c(c4)OCCO5)CC3)c(F)cc2c1=O 28.5%
CCN(C(=O)COC(=O)c1ccc(C)c(S(=O)(=O)N2CCCCC2)c1)C1CCS(=O)(=O)C1 (stereo not given) -0.22%
CC(Oc1ccccc1)C(=O)N=C1SC2CS(=O)(=O)CC2N1c1cccc(F)c1 (stereo not given) -0.94%
COc1ccc(S(=O)(=O)N(C)c2ccc(C(=O)NCC3CCCO3)cc2)cc1 (stereo not given) 15.5%
CN(C)NC1CC(=O)N(c2ccccc2)C1=O (stereo not given) -0.29%
CCOP(=O)(OCC)C(C)(C)NC(=O)c1cc([N+](=O)[O-])cc([N+](=O)[O-])c1 -1.13%
O=C1C(O)=C(O)C(=O)c2ccccc21 9.48%
O=C1Nc2ccccc2C1=O 6.44%
COC(=O)C1=C(SC)N(c2ccccc2)C(c2ccccc2)CC1=O (stereo not given) 11.8%
NC(=O)C[n+]1ccc(/C=N/O)cc1 -4.29%
CCCCCCCCCCCCCCCC[n+]1ccc(C(N)=O)cc1 20.5%
CCS(=O)(=O)N1CCCC(C(=O)NCCCOC)C1 (stereo not given) -8.48%
CC1(N(O)/C=C2\C=CC=CC2=O)CCCCC1=O (stereo not given) -4.1%
COC(=O)CCC(=O)Nc1ccccc1C(N)=O 15.3%
COc1ccc(O)c(/C=N/NC(=S)Nc2cccc(S(=O)(=O)N(C)C)c2)c1 22.2%
CN(C)S(=O)(=O)c1cccc(NC(=S)N/N=C/c2ccc(O)c(O)c2O)c1 -0.51%
Cc1ccc(Nc2nc(N)c([N+](=O)[O-])c(NCc3ccccc3)n2)cc1 -2.58%
Nc1ccc2c(c1)C(=O)c1ccccc1C2=O 8.76%
O=C1C(=O)c2ccc(-c3ccccc3)cc2-c2ccccc21 -10.4%
CC(=O)Nc1ccc(S(=O)(=O)N2C(C)CCCC2C)cc1 (stereo not given) 11.1%
COc1ccc(/C=N/NC(=O)Cn2nnc3ccccc32)cc1OC -6.81%
COc1cc(/C=N/NC(=O)Cn2nnc3ccccc32)ccc1O -5.12%
COCCNC(=O)C1CCC(Cn2c(=S)[nH]c3ccccc3c2=O)CC1 (stereo not given) 4.17%
CC(C)(C)/C(O)=C/c1nc2ccccc2oc1=O -5.43%
Cc1ccc2oc(=O)c(/C=C(\O)C(C)(C)C)nc2c1 -0.34%
CC(=O)Nc1ccc(CN(C)CC2CCCN(CCc3cccc(C(F)(F)F)c3)C2)cc1 (stereo not given) 8.69%
COc1ccccc1N=CC=C1OC(C)(C)C(C)(C)O1 -3.09%
CCC[C@@H](CNC)NC[C@H](Cc1ccccc1)NCCCCc1ccccc1 3.18%
CCC[C@H](CN[C@@H](CNC)[C@H](C)CC)NCCc1cc(C(F)(F)F)cc(C(F)(F)F)c1 19.5%
CC(Cc1cccc(C(F)(F)F)c1)NCCOC(=O)c1ccccc1 (stereo not given) -9.48% and -7.52%
CNC[C@@H](C)NC[C@@H](Cc1ccccc1)NCCc1ccccc1 9.81%
